Assay results published in ChEMBL document CHEMBL4513216, “Probing the Open Global Health Chemical Diversity Library for Multistage-Active Starting Points for Next-Generation Antimalarials” (ACS Infect Dis, 2020).
The campaign covered roughly 69,000 compounds. About 8,600 (12%) showed an effect of 50% or more. This is one part of a sample in which strong results are shown more often than they occur.

system: Plasmodium berghei; assay: Screen against P. berghei liver stage (PbLuc), transformed with Luciferase, at 10uM; type: functional, HepG2; details: tested at 10 uM

Compound	INHIBITION [%]
CC(C)(C)c1coc([C@@H]2COCCN2Cc2c[nH]cn2)n1	62.8
CCn1cc(CN2CCc3nc(-c4ccccn4)nc(O)c3C2)cn1	1.5
Cn1nc(C2CNCCO2)cc1CCOc1cccc(C(F)(F)F)c1 (centres undefined)	37.8
COc1cc(N2CCC3(CC(=O)N(Cc4csc(C)n4)C3)C2)ncn1 (centres undefined)	58.4
O=C(CN1CCN(CC2CCOc3ccccc3C2)CC1)N1CCCC1 (centres undefined)	16.1
Cc1nc(CNCc2ccc(N3CCN(C)CC3)nc2)cs1	29.1
O=C(O)c1cn(CC2CCCN(c3ccc4ccccc4n3)C2)nn1 (centres undefined)	46.6
O=C(Cc1n[nH]c(-c2cncc(Br)c2)n1)NCc1ccccn1	22.5
CN(Cc1nc(COc2ccccc2)no1)CC1Cc2ccccc2O1 (centres undefined)	8.07
CCc1nccc(CN2CCC(CNC(=O)C3CCC(C)CC3)C2)n1 (centres undefined)	7.43
CN1CCC(Oc2ccc(-n3ccnc3-c3nccn3C)cc2)CC1	13
Cc1cc(C)c(CNC(=O)NCC(O)c2cccc(F)c2)c(=O)[nH]1 (centres undefined)	27.9
Cc1cc(N2CCCC2)nc(CNS(=O)(=O)Cc2ccccc2)n1	81
Cc1nc(COC[C@@H]2CC[C@H]3[C@H](CCN3c3ncccn3)O2)cs1	46.6
Cc1cc(C)n(CC2CN(Cc3nc(C4CC4)no3)CCO2)n1 (centres undefined)	-27.8
Cn1ccnc1C(=O)N1CCOC(Cc2ccccc2Cl)C1 (centres undefined)	41.2
COc1ccc(C(=O)N2CC[C@](C)(O)[C@H](C)C2)cc1N1CCOCC1	54.4
COc1ccc(OC)c(C(O)CNC(=O)Nc2cc(C)nn2C)c1 (centres undefined)	10.35
CC(C)c1nn(C)c(N(C)C)c1CNCc1ccccc1CO	-9.05
CC(NC(=O)Cn1cccn1)c1ccc2c(c1)OCCCO2 (centres undefined)	62.1
CCC(C)NS(=O)(=O)c1ccc(C(=O)NC2(C#N)CCC2)cc1 (centres undefined)	3.13
CC(C)C[C@H](Nc1nc(C2CCCC2)nc2c1cnn2C)C(N)=O	61
COc1c(C)cnc(CN2CCCC2c2noc(C3CC3)n2)c1C (centres undefined)	21.3

Compound	INHIBITION [%]
COCC1CC2(CCN(Cc3ccoc3)CC2)CN1C(C)C (centres undefined)	-1.26
O=C(CC1CCN(c2cccnn2)CC1)Nc1nncs1	31.3
CNC(=O)c1cc2c(nc1NCC(C)C)CCN(S(C)(=O)=O)CC2	-26.1
O=S(=O)(c1cn[nH]c1)N1CCCC(O)(CN2CCOCC2)CC1 (centres undefined)	13.125
CNc1cc(-c2cc(OC)c(OC)c(OC)c2)ncn1	27.8
Cc1ccc(C2(O)CCN(C(=O)CCn3ccc(=O)[nH]c3=O)CC2)nc1	82
CN(Cc1n[nH]c2c1CCCC2)C(=O)c1cccc(CCC(C)(C)O)c1	48.5
CC(NC(=O)c1ccc(F)cc1F)c1cnn(C)c1 (centres undefined)	33.3
Cc1ccsc1C(=O)Nc1cnn(CC(=O)NC2CCCC2)c1	-4.63
CSCc1nc(CCNC(=O)c2cnn(C(C)C)c2)cs1	33.4
CC(C)c1nc2n(n1)CC(NCc1nc(C3CC3)no1)CC2 (centres undefined)	16.8
CCc1nn(C)c(Cl)c1CN1CCN(c2ccc(Cl)nn2)CC1	66.6
N#Cc1ccc(NCCS(=O)(=O)N2CCc3ccccc32)nc1	14
COC(=O)CCC(=O)N(Cc1ccc2cc[nH]c2c1)C1CC1	-8.8
Cc1cnc(C(=O)N2C[C@@H]3CC[C@H]2CN(S(=O)(=O)N(C)C)C3)cn1	42
Cc1[nH]c(=O)[nH]c(=O)c1CN1CCCC(CCc2ccccc2)C1 (centres undefined)	-38.2
NCCN1CCC(c2nnc(Cn3ccnc3)n2C2CC2)CC1	62.3
Cn1nccc1C(=O)N1C[C@@H]2CC[C@H](Oc3cccc(F)c3)[C@@H]2C1	25.6
O=C(CSc1ccc2c(c1)OCCO2)NS(=O)(=O)c1ccccc1F	68.2
COCCNC(=O)NC1(c2nc(C)no2)CCCCC1	19.2
Cc1nc(-c2ccncc2)ncc1C(C)NC(=O)CN1CCCCC1 (centres undefined)	35.8
COCCOC1CCN(C(C(=O)O)c2ccc(F)c(Cl)c2)CC1 (centres undefined)	23.9
Cc1nn(C)c(Cl)c1C1CCCN1Cc1nnc(C2CC2)o1 (centres undefined)	-31.1

Compound	INHIBITION [%]
CCC(CC)NC(=O)c1cccnc1N1CCCC1c1ccccn1 (centres undefined)	25.3
COC(=O)c1cccc(C(=O)NCc2ccc(C)o2)n1	39.1
Cn1cccc(NC(=O)NCc2cccc(CO)c2)c1=O	42.4
Cc1noc([C@@H]2CCO[C@@H]3CCN(Cc4cccs4)C[C@@H]32)n1	24.1
CCN1CC(C(=O)N2CCc3cc(C(N)=O)n(C)c3C2)CCC1=O (centres undefined)	54.5
CCOC(=O)c1cc2n(n1)CCCO2	57.6
Cc1cc(S(=O)(=O)NCC(O)c2sccc2C)ccc1F (centres undefined)	13.9
C/C(Cl)=C/CNC(=O)C1CCC2(CC1)CN(C)C(=O)c1ccccc1O2 (centres undefined)	7.96
COc1cc(OC)cc(C(=O)NCc2nn(C)c3c2COCC3)c1	24.2
Cc1cnc(N2C[C@@H]3[C@@H](C2)OCC(=O)N3CC2CC2)nc1	31.9
O=C(c1ccncc1)N1CCC(Oc2cccc(C(F)(F)F)c2)CC1	10.5
CN(C(=O)CCN1CCCC1=O)c1cc(C#N)c2ccccc2n1	31.2
Fc1ccc(CN2CCO[C@H]3[C@H](OCCN4CCCC4)CC[C@@H]32)cc1	15.1
COc1cccc(OCC(=O)N(C)c2cccnc2N(C)C)c1	33.1
CC[C@H]1NCCC[C@]12CCC(=O)N2Cc1ccncc1	17.4
Cc1ccc(OCC(C)NS(=O)(=O)N(C)C)cc1 (centres undefined)	51.5
COc1ccc(NC2CCc3c2[nH]c(=O)n(C2CCCCC2)c3=O)cc1 (centres undefined)	78.4
CN(Cc1nc(C2CC2)no1)C(=O)CN1CC(c2ccccc2)CC1=O (centres undefined)	3.96
CC(C)CCn1ccc(NC(=O)N2CCCC2C(C)(C)O)n1 (centres undefined)	29.9
O=C(NCc1nc(C2CC2)no1)N1CCOC(c2ccccc2)C1 (centres undefined)	33.2
Cc1ccsc1CN(Cc1ccccn1)CC(O)CO (centres undefined)	19.7
CCn1nnc(NCc2cc(Br)cc(Br)c2OC)n1	61.1
Cc1nc(C2CCCN2CC(=O)NCCOc2ccccc2)no1 (centres undefined)	50.4

Compound	INHIBITION [%]
Cc1ccccc1OCCC(=O)N1CCC(c2nncn2C)CC1	-4.94
COCc1cccc(CNC(=O)c2c(C)noc2C(C)C)c1	42.9
CCSc1cccc(NCc2cccnc2)c1	85.2
CN(C)C[C@]12COC[C@H]1CN(C(=O)Cc1ccc3c(c1)OCO3)C2	23.5
OCC1(NCc2cnc(-c3ccsc3)s2)CCOCC1	-11.7
CCc1nccn1-c1cncc(C2CCN(C(=O)COC)CC2)n1	-22.6
CNC(=O)CS(=O)(=O)C1CCN(S(=O)(=O)c2ccccc2Br)CC1	-26.6
CC(C)NC(=O)NCCCc1cccc(F)c1	12.2
Cn1ccnc1-c1cn(Cc2cn3c(n2)SCC3)nn1	5.75
COCCOCC1(CNCc2ccc(F)cc2)C[C@@H](O)[C@@H](O)C1 (some centres undefined)	-43
COC1COC2(CCN(Cc3ccc4ccccc4n3)CC2)C1 (centres undefined)	57.4
CNc1nc2c(s1)C(=O)CN(C(=O)NCCc1ccccc1)C2	23.4
O=C(Nc1ccccc1F)C1=NN(c2ccccc2)C(=O)CN1	-73.1
Cc1ncsc1CN1C[C@H]2OCC[C@H]2[C@H](C(=O)NCC2CC2)C1	34.4
Cn1cnc2cc(C(=O)NS(=O)(=O)c3ccccc3Cl)ccc21	-32.1
CCCNc1ncc(CN2C[C@@H]3CC[C@H]2CN(C2CCOCC2)C3)cn1	1.98
O=S(=O)(C1CC1)N1CCC2(CC1)CC(Oc1cccnc1)CO2 (centres undefined)	26.7
COc1cccc(N2C(=O)CC3(CCCNC3)C2=O)c1 (centres undefined)	-33.1
CN(Cc1cc(=O)c(O)co1)C1CCN(c2ccc(F)cc2)CC1	53.5
CN(C)c1ncc(-c2ccc(NC(=O)[C@@H]3CCCCN3)cc2)cn1	1.11
CS(=O)(=O)CCNC(=O)c1cc2ccccc2nc1N1CCCC1	-1.37
COc1cc(CNCC(O)c2ccc(C)cc2)cc2c1OCCO2 (centres undefined)	21.8
CCN(C)C[C@@H]1CN(S(=O)(=O)c2ccc(OC)cc2)C[C@@H]1CO	39.4

Compound	INHIBITION [%]
CC(C)CN1CC(c2nc(-c3ccc(F)cc3)c[nH]2)CC1=O (centres undefined)	27.5
COc1cc(CNCCc2cnn(C)c2)cc2c1OCO2	-3.75
CC(C)CC(=O)N1CCN(c2cc(N(C)C)cnn2)CC1	22.2
CCC(CC)C(=O)NCCc1ccn(-c2ccccc2)n1	15.6
COc1ccc(-c2cnc(NC(C)=O)[nH]2)cc1	56
CC(=O)Nc1ccc(C(=O)N(C)Cc2ccc(F)cc2F)s1	56
Cc1ccc(CN2CC[C@@H]3[C@@H]2CCN3C(=O)Cc2cccs2)o1	93.7
CCCN1CC[C@@H]2OC[C@H](C(=O)Nc3cccnc3)C[C@@H]2C1	59.9
COCCc1noc(CNC2CCCN(c3cccnn3)C2)n1 (centres undefined)	21.8
Cc1cc(NC(=O)CN2CCc3c(nc(C(C)C)n3C)C2)n(C)n1	36
COc1cccc(CNCCNS(=O)(=O)Cc2ccccc2)c1	30.2
CCN(Cc1noc(CC(C)C)n1)Cc1ccccc1C	42.4
CC(C)c1nc2n(n1)CC(Nc1ncnc3c1CCC3)CC2 (centres undefined)	48
COc1ccc(C)cc1CN1CCCC1c1noc(C2CC2)n1 (centres undefined)	80.3
CC1(C)Cc2ccc(C(=O)NC3CCOCC3)c(O)c2O1	-42.8
CC(c1ccon1)N(C)S(=O)(=O)NCc1ccccc1 (centres undefined)	50.9
OCc1c(Cl)ncn1-c1ccccc1	46.4
Cc1cnn(C2CN(Cc3noc(-c4ccccc4)n3)C2)c1	8.77
O=C(c1ccc(S(=O)(=O)NCC(F)F)cc1)N1C[C@H]2CNC[C@H]2C1	69.3
Cc1cccc(CNC(=O)NCC2CCN(Cc3ncc[nH]3)C2)c1 (centres undefined)	4.68
CSC(C)(C)CNC(=O)NC(c1nnc2n1CCC2)C(C)C (centres undefined)	21.5
c1cnc(N2CCCC3(CCN(Cc4cccs4)C3)C2)nc1 (centres undefined)	-20.8
